The results in this text go back to PubChem BioAssay (NCATS).

The target of experiment [1] is Lysosomal acid glucosylceramidase (Homo sapiens) (UniProt P04062). The experiment can be described thus: Glucocerebrosidase-p2 (AID 348; in the data active means potency below about 10 µM; further: potency means the concentration at half of the fitted maximal effect). To be noted: purified GBA, blue fluorogenic substrate, 40 min. The method, boiled down: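 Compounds titrated from 0.6 nM upwards against 0.2 nM enzyme in pH 5.9 citric acid/KH2PO4, taurocholate, tween-20; blue fluorogenic substrate 80 uM, 40 min room temperature, stopped and read Ex 365/Em 440 for AC50.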
Sequence of Lysosomal acid glucosylceramidase (Homo sapiens) (P04062 whole entry, looked up): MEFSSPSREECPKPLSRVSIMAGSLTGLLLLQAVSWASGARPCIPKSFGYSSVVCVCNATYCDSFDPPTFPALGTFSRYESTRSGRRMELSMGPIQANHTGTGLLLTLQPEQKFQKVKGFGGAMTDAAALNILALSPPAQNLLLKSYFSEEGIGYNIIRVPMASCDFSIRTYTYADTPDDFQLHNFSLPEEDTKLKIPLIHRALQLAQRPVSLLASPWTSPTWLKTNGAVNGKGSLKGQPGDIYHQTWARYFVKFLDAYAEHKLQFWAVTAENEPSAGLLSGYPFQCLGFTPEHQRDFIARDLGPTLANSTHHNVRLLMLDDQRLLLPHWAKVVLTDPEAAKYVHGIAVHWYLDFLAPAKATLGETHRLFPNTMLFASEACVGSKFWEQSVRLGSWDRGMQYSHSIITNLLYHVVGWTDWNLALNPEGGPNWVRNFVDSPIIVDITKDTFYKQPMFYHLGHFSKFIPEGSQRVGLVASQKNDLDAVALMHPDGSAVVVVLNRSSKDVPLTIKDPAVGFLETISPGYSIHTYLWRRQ

In experiment [2] the target is Cytochrome P450 1A2 (Homo sapiens) (UniProt P05177). The experiment is described as follows: p450-cyp1a2 (AID 410; calls by dose curve; further: potency means the concentration at half of the fitted maximal effect). The method, boiled down: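 Inhibition was calculated relative to 57 uM furafylline (full inhibition). The reaction used human CYP1A2 at 20nM with Luciferin-ME at its Km, 100uM, driven by an NADPH-regenerating system for 60 min at room temperature.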
Sequence of Cytochrome P450 1A2 (Homo sapiens) (P05177 whole entry, looked up): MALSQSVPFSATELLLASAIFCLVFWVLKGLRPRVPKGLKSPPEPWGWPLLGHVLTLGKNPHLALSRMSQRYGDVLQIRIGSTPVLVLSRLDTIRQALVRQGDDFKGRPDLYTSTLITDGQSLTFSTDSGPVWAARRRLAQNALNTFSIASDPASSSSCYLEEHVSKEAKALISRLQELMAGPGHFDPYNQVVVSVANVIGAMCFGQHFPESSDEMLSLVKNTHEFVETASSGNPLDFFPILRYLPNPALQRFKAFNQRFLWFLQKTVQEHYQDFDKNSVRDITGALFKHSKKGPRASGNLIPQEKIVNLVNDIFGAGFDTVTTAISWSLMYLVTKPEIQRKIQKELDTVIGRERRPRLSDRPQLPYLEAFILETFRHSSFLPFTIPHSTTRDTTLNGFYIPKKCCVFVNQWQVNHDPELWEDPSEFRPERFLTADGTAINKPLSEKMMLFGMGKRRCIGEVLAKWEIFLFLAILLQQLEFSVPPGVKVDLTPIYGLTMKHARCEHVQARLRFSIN
Experiment [3] in a line: NFAT Signaling Pathway (AID 444; active means well fitted curve in either direction with a large enough effect, not every such curve was filed as active;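 further: carbachol stimulus at about its EC50 of 1 µM final; on the % scale 0 is the no-effect control and ±100 the full control effect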). To be noted: Jurkat NFAT-bla M1, carbachol, beta-lactamase ratio, 5 h; at 7.69 µM (top of the series) unless noted. The method, boiled down:
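Read-out: CCF4 FRET ratio (460 nm/530 nm) after 1 h RT dye loading, used for %activity and AC50 from titration series. Cells: Jurkat NFAT-β-lactamase/M1 line, treated with compound plus 1 uM carbachol for 5 h, 37 °C.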

Experiment [4] in a line: Stat Signaling Pathway (AID 446; active means well fitted curve in either direction with a large enough effect, not every such curve was filed as active;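 further: ME-180 cervical cancer cells given 40 pM IL-6 alongside compound; SIE-controlled beta-lactamase reporter measured as 460/530 nm FRET emission ratio; on the % scale 0 is the no-effect control and ±100 the full control effect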). To be noted: ME-180 SIE beta-lactamase reporter, IL-6 stimulated, 5 h; at 7.69 µM (top of the series) unless noted. The essentials:
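Screening format detects activators and inhibitors alike: ME-180 SIE-bla cells stimulated at 40 pM IL-6 for 5 hrs with compound, then dual-emission beta-lactamase read at 405 nm excitation.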

The target in experiment [5] is Glucocorticoid receptor (Homo sapiens) (UniProt P04150). The experiment is described as follows: GR-GFP Redistribution (AID 450;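 active means compounds whose dose series gives a full or clear partial fitted curve of increased nuclear translocation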; further: potency means the concentration at half of the fitted maximal effect). To be noted: U2OS GR-GFP nuclear translocation, laser cytometry, 2 h.
Sequence of Glucocorticoid receptor (Homo sapiens) (P04150 whole entry, looked up): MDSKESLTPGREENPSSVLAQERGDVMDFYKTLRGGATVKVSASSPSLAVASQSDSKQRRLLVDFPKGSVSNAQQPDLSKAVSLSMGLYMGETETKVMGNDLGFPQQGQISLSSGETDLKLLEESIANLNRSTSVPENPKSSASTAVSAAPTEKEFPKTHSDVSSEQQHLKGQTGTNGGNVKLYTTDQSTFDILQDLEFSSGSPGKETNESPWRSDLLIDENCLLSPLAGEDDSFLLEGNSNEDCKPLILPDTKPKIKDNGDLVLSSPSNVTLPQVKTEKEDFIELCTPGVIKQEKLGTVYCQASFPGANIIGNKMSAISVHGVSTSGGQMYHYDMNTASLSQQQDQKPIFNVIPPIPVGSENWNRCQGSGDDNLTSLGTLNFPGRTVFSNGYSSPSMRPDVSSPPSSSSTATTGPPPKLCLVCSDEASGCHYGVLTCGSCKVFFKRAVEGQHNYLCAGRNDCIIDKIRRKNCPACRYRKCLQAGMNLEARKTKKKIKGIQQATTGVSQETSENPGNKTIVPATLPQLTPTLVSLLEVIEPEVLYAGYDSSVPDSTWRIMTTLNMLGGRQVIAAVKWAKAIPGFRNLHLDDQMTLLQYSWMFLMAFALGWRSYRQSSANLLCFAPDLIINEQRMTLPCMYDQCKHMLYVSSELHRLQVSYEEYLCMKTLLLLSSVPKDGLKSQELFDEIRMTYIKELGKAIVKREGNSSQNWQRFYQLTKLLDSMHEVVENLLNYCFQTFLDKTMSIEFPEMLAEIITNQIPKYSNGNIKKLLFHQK
For experiment [6] the target is unchanged. The experiment is described as follows: GR-EFC Redistribution (AID 451; calls by dose curve; further: potency means the concentration at half of the fitted maximal effect). To be noted: CHO-K1 GR-EFC translocation, beta-gal luminescence, 2 h. The method, boiled down:
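Translocation of GR-ED fusion to nuclear EA restores b-gal, read by luminescence after 1 h room-temperature detection. Engineered CHO-K1 biosensor cells, 1,000/well, exposed 2 h at 37 C to titrations up to 46 uM final.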

The target of experiment [7] is Mitogen-activated protein kinase 10 (Mus musculus) (UniProt Q61831). The experiment is described as follows: JNK3 AlphaScreen Assay (AID 530; active means well fitted curve in either direction with a large enough effect, not every such curve was filed as active;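 further: kinase came from lysate of stimulated human HepG2 cells; signal reports phosphorylation of biotinylated GST-cJun 1-79 at Ser73 with 10 µM ATP; on the % scale 0 is the no-effect control and ±100 the full control effect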). The essentials:
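Room-temperature AlphaScreen kinase assay; pre-activated HepG2 lysate as JNK3 source, biotin-GST-cJun(1-79) substrate, 10 uM ATP, compound 15 min preincubation.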
Background: In Alpha technology, singlet oxygen from a donor bead excites a nearby acceptor bead.

Experiment [8] deals with Cytochrome P450 3A4 (Homo sapiens) (UniProt P08684). The experiment can be described thus: qHTS Assay for Inhibitors and Substrates of Cytochrome P450 3A4 (AID 884). Further: potency means the concentration at half of the fitted maximal effect; nearly all actives have a fitted effect of over 50% in size. The method, boiled down:
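20 nM human CYP3A4 with 25 uM Luciferin-PPXE (at KM) in 200 mM KPO4, preincubated 10 min with compound; NADPH regeneration started a 60 min RT reaction. Luciferin detected by luminescence, normalized to 57 uM ketoconazole as full inhibition.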

Experiment [9] has the same target. The experiment is described as follows: qHTS Assay for Activators of Cytochrome P450 3A4 (AID 885). Further: nearly all actives have a fitted effect of over 65% in size. The essentials: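 Steps: enzyme/substrate mix dispensed; compound added, 10 min RT; NADPH regeneration solution added, 60 min RT; luciferin detection buffer stops reaction; 20 min later luminescence measured.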
(Quantitative high-throughput screening tests each substance at several concentrations.)

The target of experiment [10] is Dual specificity protein kinase CLK4 (Homo sapiens) (UniProt Q9HAZ1). The experiment can be described thus: qHTS Assay for Inhibitors of CDC-like Kinase 4 (Kinase-Glo Assay) (AID 1770). Further: nearly all actives have a fitted effect of over 65% in size. Further: potency means the concentration at half of the fitted maximal effect. The method, boiled down:
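Inhibition was judged from remaining ATP, measured by Ultra-Glo luciferase bioluminescence after Clk4 (25 nM) had acted on RS peptide at 1 uM ATP for 4.5 hours, room temperature.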

For experiment [11] the target is unchanged. The experiment can be described thus: qHTS Assay for Inhibitors of CDC-like Kinase 4 (ADP-FP Assay) (AID 1795). Further: nearly all actives have a fitted effect of over 60% in size. Further: potency means the concentration at half of the fitted maximal effect. The method, boiled down: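 Inhibition of ADP formation by 6.25 nM Clk4 is measured using 1 uM ATP and 100 uM RS repeat peptide over one hour. Produced ADP displaces a fluorescent tracer from antibody, lowering polarization.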
For experiment [12], the target named is Ubiquitin carboxyl-terminal hydrolase 1 (Homo sapiens) (UniProt O94782). The experiment can be described thus: Inhibitors of USP1/UAF1: Pilot qHTS (AID 504865). Further: nearly all actives have a fitted effect of over 35% in size. Further: potency means the concentration at half of the fitted maximal effect. The essentials: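 Kinetic fluorescence assay: 1nM USP1/UAF1, 15 min compound preincubation, then 150nM Ub-Rho; 480/540 nm.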
Sequence of Ubiquitin carboxyl-terminal hydrolase 1 (Homo sapiens) (O94782 whole entry, looked up): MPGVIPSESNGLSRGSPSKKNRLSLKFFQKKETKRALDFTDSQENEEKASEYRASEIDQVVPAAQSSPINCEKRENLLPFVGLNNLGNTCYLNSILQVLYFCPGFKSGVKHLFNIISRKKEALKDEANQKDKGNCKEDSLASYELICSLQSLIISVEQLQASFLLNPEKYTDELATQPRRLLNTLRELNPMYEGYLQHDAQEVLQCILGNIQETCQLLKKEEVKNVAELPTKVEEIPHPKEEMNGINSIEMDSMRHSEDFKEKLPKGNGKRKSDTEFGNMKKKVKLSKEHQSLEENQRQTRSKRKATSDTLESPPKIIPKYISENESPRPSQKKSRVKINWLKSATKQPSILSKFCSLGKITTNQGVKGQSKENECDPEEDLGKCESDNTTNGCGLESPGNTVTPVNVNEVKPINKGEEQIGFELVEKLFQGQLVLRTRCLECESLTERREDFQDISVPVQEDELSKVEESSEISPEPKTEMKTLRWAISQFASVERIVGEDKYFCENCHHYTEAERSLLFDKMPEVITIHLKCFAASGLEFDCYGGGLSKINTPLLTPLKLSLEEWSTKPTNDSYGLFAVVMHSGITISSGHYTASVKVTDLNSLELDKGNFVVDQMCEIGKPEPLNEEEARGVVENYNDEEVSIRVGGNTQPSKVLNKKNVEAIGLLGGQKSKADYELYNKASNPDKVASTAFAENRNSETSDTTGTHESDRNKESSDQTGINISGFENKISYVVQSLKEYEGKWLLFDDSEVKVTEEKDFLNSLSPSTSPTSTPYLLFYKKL
The nature of experiment [13]: Primary qHTS for small molecule stabilizers of the endoplasmic reticulum resident proteome: Secreted ER Calcium Modulated Protein (SERCaMP) assay (AID 1508630). Further: on the % scale 0 is the no-effect control and ±100 the full control effect. The method, boiled down: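 GLuc-SERCaMP-expressing SH-SY5Y cells, pretreated 16 h with compound, are challenged with thapsigargin to empty ER calcium stores; after 4 h, coelenterazine is added directly to the medium and luminescence is imaged.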

A short description of experiment [14]: AP1 Signaling Pathway (AID 357; active means well fitted curve in either direction with a large enough effect, not every such curve was filed as active). To be noted: ME-180 (cervical carcinoma) AP-1-bla reporter, EGF-induced, beta-lactamase ratio, 5 h; at 7.69 µM (top of the series) unless noted. The essentials:
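Modulation of EGF-driven AP-1 transcription was assessed with a beta-lactamase reporter in ME-180 cells. Compound and EC50 EGF were co-incubated 5 hours at 37 °C before 2.5-hour CCF4 loading at room temperature and dual-emission reading.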

Experiment [15] addresses 3',5'-cyclic-AMP phosphodiesterase 4B (Homo sapiens) (UniProt Q07343). The experiment can be described thus: qHTS Assay for Inhibitors of PDE-IV (AID 607; active means well fitted activation curve with a large enough effect in the main read-out, with a control signal flat, not every such curve was filed as active; further: % of control where 0% means no effect). The method, boiled down:
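The readout is membrane depolarisation from a cAMP-sensing CNG channel, detected with a potential dye at ex 535/em 590. Cells were HEK293-derived (endogenous PDE-IV) at 1000 cells/well, titrated up to 22.9 uM final.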

For experiment [16], the target named is Dual specificity protein kinase CLK4 (Homo sapiens) (UniProt Q9HAZ1). The experiment can be described thus: qHTS Assay for Inhibitors of CDC-like Kinase 4 (ADP-Glo Assay) (AID 1771). Further: potency means the concentration at half of the fitted maximal effect; nearly all actives have a fitted effect of over 70% in size. The method, boiled down: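 Kinase reaction: Clk4 at 25 nM, RS repeat peptide substrate at 100 uM, ATP at 1 uM, 1 hr, room temperature. Product ADP detected as luciferase signal via ADP-Glo.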
Sequence of Dual specificity protein kinase CLK4 (Homo sapiens) (Q9HAZ1 whole entry, looked up): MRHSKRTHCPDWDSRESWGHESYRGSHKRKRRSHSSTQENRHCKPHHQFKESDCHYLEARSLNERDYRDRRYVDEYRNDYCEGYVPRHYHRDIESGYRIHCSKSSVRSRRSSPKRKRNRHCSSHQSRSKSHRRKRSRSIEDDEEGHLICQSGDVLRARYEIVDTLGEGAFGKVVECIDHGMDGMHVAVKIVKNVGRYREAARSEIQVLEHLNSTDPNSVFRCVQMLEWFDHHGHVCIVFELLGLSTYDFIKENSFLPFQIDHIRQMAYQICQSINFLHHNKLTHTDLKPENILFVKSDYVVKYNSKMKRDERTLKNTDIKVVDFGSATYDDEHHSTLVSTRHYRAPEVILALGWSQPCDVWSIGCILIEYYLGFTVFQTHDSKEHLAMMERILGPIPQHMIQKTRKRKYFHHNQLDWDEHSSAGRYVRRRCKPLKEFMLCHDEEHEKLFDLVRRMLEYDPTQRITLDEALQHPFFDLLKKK

Experiment [17] has as its target Cytochrome P450 2C19 (Homo sapiens) (UniProt P33261). The experiment is described as follows: qHTS Assay for Inhibitors and Substrates of Cytochrome P450 2C19 (AID 899). Further: potency means the concentration at half of the fitted maximal effect; nearly all actives have a fitted effect of over 60% in size. The method, boiled down: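 5nM enzyme + 10uM Luciferin-H EGE (=KM), 50mM KPO4; cpd pin-transferred, 10 min 37C; NADPH regen, 60 min 37C; stopped w/ luciferin detection reagent, 20 min; luminescence. Normalized to 57uM ketoconazole (AC100).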

Values without a mark were called inactive. Inconclusive results are not listed. The source made the active and inactive calls. Unless noted, the call rests on the fitted dose curve; in most records, active means well fitted curve in the direction sought with a large enough effect; inconclusive means small, poorly fitted or top-dose-only effect, or another doubt; inactive means no such curve, though single readings can be large; an effect the other way counts as inactive or inconclusive.

Sequence of Cytochrome P450 3A4 (Homo sapiens) (P08684 whole entry, looked up): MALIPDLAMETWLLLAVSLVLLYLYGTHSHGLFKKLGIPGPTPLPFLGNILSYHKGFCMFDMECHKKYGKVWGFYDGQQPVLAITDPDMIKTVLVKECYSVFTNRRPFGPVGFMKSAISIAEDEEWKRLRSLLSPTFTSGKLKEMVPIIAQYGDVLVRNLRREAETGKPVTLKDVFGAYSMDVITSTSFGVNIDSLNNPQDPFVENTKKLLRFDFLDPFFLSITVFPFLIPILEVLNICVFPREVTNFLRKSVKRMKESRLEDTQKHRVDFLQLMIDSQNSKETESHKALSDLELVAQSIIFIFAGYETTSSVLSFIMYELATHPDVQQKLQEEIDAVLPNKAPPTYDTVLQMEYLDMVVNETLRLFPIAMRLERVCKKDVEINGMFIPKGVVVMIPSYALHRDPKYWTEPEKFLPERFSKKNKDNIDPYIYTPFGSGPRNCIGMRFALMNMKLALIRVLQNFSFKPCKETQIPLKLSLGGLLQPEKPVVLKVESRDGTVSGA
Sequence of 3',5'-cyclic-AMP phosphodiesterase 4B (Homo sapiens) (Q07343 whole entry, looked up): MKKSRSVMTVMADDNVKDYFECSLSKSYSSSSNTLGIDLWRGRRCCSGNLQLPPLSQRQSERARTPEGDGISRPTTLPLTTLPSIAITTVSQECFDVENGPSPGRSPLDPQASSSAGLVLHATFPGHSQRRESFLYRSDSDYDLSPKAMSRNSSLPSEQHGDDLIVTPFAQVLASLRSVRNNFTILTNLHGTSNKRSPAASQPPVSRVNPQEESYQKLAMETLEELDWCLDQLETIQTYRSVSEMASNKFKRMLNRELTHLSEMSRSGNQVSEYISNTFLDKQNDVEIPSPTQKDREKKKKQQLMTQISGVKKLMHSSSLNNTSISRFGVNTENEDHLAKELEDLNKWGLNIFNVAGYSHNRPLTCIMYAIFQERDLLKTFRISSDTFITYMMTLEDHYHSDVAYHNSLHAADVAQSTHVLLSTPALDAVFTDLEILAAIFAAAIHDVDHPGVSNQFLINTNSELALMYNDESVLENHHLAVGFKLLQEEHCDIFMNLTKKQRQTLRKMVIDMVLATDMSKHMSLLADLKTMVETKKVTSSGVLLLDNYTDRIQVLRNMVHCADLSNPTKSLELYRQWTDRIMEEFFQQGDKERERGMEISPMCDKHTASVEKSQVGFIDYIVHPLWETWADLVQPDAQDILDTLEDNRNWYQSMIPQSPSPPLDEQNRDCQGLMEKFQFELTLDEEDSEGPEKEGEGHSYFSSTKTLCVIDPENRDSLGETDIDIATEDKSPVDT
Sequence of Cytochrome P450 2C19 (Homo sapiens) (P33261 whole entry, looked up): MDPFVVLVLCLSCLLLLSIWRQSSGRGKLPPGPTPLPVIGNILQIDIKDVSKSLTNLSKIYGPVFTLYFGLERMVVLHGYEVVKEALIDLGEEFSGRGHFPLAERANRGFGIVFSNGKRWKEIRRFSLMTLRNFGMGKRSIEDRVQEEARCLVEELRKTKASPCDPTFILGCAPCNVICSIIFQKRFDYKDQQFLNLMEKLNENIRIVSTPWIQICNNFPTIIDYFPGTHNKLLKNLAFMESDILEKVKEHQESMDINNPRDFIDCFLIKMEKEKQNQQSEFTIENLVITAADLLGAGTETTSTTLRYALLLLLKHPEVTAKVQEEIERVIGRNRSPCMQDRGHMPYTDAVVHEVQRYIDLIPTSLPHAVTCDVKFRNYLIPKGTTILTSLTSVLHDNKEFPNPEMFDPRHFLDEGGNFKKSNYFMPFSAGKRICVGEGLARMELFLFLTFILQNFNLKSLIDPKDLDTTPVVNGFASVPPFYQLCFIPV

Turning to `CCNc1ncc2nc(CCc3ccccc3)c(=O)n(Cc3ccc(F)cc3)c2n1`, the Potency was over 11.4 µM in experiment [1]; 3.16 µM (active) in experiment [2]; over 9.22 µM in experiment [5]; over 46 µM in experiment [6]; 2.51 µM (active) in [8]. In addition, the activity change, negative = inhibition in [3] is 20.5%. In addition, in experiment [4], the activity, negative = inhibition is 26.2%. The Potency entry in [7], in [9], in experiment [10], in experiment [11] and in experiment [12] was “inactive” each time. Also, the outcome in experiment [13] was inactive.

Consider `N#Cc1cccc(-c2ccc3ncnc(N4CCNCC4)c3c2)c1`, for which the activity change, negative = inhibition in experiment [14] was -0.846%; in experiment [3], 6.74%. Also, the Potency in [2] is 0.631 µM (active); in experiment [5] it was over 46 µM; in experiment [6], over 46 µM; in experiment [10], 12.6 µM (active); in experiment [11], 11.2 µM (active); in experiment [12] it was 20 µM (active). The activity, negative = inhibition in [4] was 11.7%. Moreover, the Potency result in experiment [7], in [15] and in experiment [9] was “inactive” throughout. The outcome in [13] was inactive.

Take `CN(C)C(=O)c1ccc(-c2cc(N(C)Cc3ccco3)ncn2)cc1`: the Potency is over 11.4 µM in [1]; 25.1 µM (active) in experiment [2]; over 46 µM in experiment [5]; over 46 µM in [6]; 28.2 µM (active) in experiment [16]. Moreover, the activity change, negative = inhibition in experiment [14] was -8.02%; in [3] it was -13.4%. For the same molecule, in [4], the activity, negative = inhibition was 16.7%. The Potency entry in experiment [7], in experiment [15], in experiment [11] and in experiment [12] was “inactive” throughout. For the same molecule, the outcome in experiment [13] was inactive.

Consider `CNc1nc(-c2cccc(NS(C)(=O)=O)c2)nc2ccccc12`, for which the Potency in [1] was over 11.4 µM; in experiment [2], 0.398 µM (active); in experiment [5] it was over 46 µM; in experiment [6], over 46 µM; in experiment [10] it was 14.1 µM (active). The activity change, negative = inhibition was -8.82% in experiment [14] and 6.53% in experiment [3]. The activity, negative = inhibition in experiment [4] is -10.2%. Moreover, the Potency entry in experiment [7], in experiment [15], in experiment [9] and in experiment [12] was “inactive” throughout. Moreover, in experiment [13], the result was inactive.

With `COc1ccccc1CNc1ncncc1-c1cccc(NS(C)(=O)=O)c1`, the results for the activity change, negative = inhibition in [14] and in experiment [3] were -18.5% and 22.3%, respectively. In experiment [4], the activity, negative = inhibition is -7.42%. In addition, the results for the Potency in experiment [5], in experiment [6] and in [8] were over 46 µM, over 46 µM and 0.251 µM (active), respectively. The Potency entry in [7], in [15], in experiment [9], in [10], in experiment [11] and in experiment [12] was “inactive” in each case. In addition, in experiment [13], the outcome was inactive.

As to `Cc1noc(C)c1-c1nc(NCCN2CCOCC2)c2ccccc2n1`, the activity change, negative = inhibition in experiment [14] was -2.23%. The Potency in experiment [2] is 2.51 µM (active); in [5], over 46 µM; in experiment [6], over 46 µM; in experiment [17], 7.94 µM (active). The activity, negative = inhibition in experiment [4] was -0.501%. Further, the Potency result in experiment [7], in experiment [15], in [9], in experiment [10], in experiment [11] and in experiment [12] was “inactive” in each case. For the same molecule, in experiment [13], the result was inactive.
